Source: PubChem (several laboratories)
Only some compounds are listed: those with a hit (about 1.6% of all), similar ones and a draw of the others.
ugtP null kill: kills S. aureus RN4220 lacking UgtP; S. aureus RN4220 ugtP deletion, OD600 growth, 16 h; growth inhibition, % (concentration not given with the values); actives 0.54% (n = 330,000); in the data active = growth inhibition above about 68%;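 note: plate controls were untreated wells for no effect and antibiotic for full effect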
RecA splice inh: inhibitors of M. tuberculosis RecA intein splicing; P9WHJ3; cell-free RecA intein splicing, fluorescence; inhibition, % (concentration not given with the values); actives 0.75% (n = 290,000); in the data active = inhibition above about 30%;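 note: 0% = vehicle wells and 100% = reference inhibitor control wells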
CCHF vOTU inh-1: blocks the CCHF virus ovarian tumor domain protease; CCHFV vOTU protease, Pep-AMC fluorescence; inhibition, % at 11.5 µM; actives 0.55% (n = 370,000); note: 0% = vehicle wells with enzyme and 100% = no enzyme wells
Mtb hypoxia rep: reduces hypoxia-regulated biosensor signal in M. tuberculosis | actives 0.1% (n = 300,000) | M. tuberculosis hypoxia-regulated fluorescent reporter, fluorescence | fluorescence inhibition, % (no concentration beside the values); in the data active = fluorescence inhibition mostly above about 23%, no sharp cut-off; inactive = mostly below about 17%
BJeLR viability: BJeLR cell viability loss. inhibition, % (no concentration beside the values). BJeLR (HRASV12) viability, CellTiter-Glo ATP luminescence, 48 h. AID 1554. actives 0.17% (n = 300,000); in the data active = inhibition above about 50%
RN4220 kill: S. aureus RN4220 growth inhibition | AID 1259311 | inhibition, % (test concentration not listed) | OD600, 16 h | actives 0.33% (n = 330,000); in the data active = inhibition above about 85%;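 note: plate controls were untreated cells for no effect and reference antibiotic for full effect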
CCHF vOTU inh-2: confirmation of CCHF virus vOTU protease inhibitors; shares compounds with CCHF vOTU inh-1; Recombinant CCHFV vOTU, Pep-AMC fluorescence; actives 17% (n = 1,900); inhibition, % at 11.5 µM
* marks the source's active call; other numbers are inactive results; / = no result shown. Cut-off read from the data, not from the text of the source, unless noted: active = inhibition above about 30%; inactive = the rest.

SMILES | ugtP null kill | RecA splice inh | CCHF vOTU inh-1 | Mtb hypoxia rep | BJeLR viability | RN4220 kill | CCHF vOTU inh-2
CN(C)c1ccc(C=NNS(=O)(=O)c2ccc(Br)cc2)cc1 | 8 | / | / | 12 | / | 4 | /
Cc1cc2nn(-c3cccc4ccccc34)nc2cc1N | -2 | -2 | -22 | 4 | 1 | 1 | /
O=C(Nc1nnc(C2CCCCC2)s1)C1CC(=O)N(c2ccc(F)cc2)C1 (configuration not stated) | 8 | -2 | -13 | -4 | -10 | -4 | /
Nc1ccc(Br)c2cccnc12 | -1 | 4 | 101* | -13 | -11 | -12 | 1
Nc1nnnn1N=Cc1cc([N+](=O)[O-])ccc1O | 44 | / | / | 7 | / | 67 | /
CN(CC(=O)Nc1ccc(Cl)c(C(F)(F)F)c1)C(=O)CC1Sc2ccccc2NC1=O (configuration not stated) | 13 | -1 | 33* | 9 | 5 | -17 | -16
CSCC(=O)NC1CCCc2c1cnn2-c1cc(F)cc(F)c1 (configuration not stated) | 6 | 0 | 30* | 0 | -1 | 1 | -26
Nn1cnnc1N/N=C/c1ccc(Cl)cc1Cl | / | 3 | 102* | / | 5 | / | -17
CC(=O)N(C)c1ccc(OCC(O)Cn2c3ccc(Cl)cc3c3cc(Cl)ccc32)cc1 (configuration not stated) | 15 | 23 | 31* | -3 | 11 | 28 | -4
Cc1cc(C)c2nc(N3C(=O)C(O)=C(C(=O)c4ccco4)C3c3ccc(O)cc3)sc2c1 (configuration not stated) | 85 | / | 34* | 0 | / | 2 | 6
COC(=O)[C@]12C[C@H](CC(=O)NCc3cccc(C(F)(F)F)c3)C(=O)N(Cc3ccco3)C1=C[C@H](C(C)C)O[C@@H]2C1CC1 | / | / | 31* | / | / | / | 0
CC(C)(C)OC(=O)CC1CC=CCC(CC(=O)N(CCO)Cc2ccccc2)C(=O)N2CCCC2COC1=O (configuration not stated) | 3 | / | / | 7 | / | 6 | /
O=C(CCCOc1ccc(Cl)cc1)Nc1cccc(C(=O)O)c1 | 10 | 5 | 11 | 2 | 8 | 2 | /
N#CC1=C(N)Oc2c(O)cc3ccccc3c2C1c1ccsc1 (configuration not stated) | -26 | 6 | 14 | 15 | -2 | -9 | /
CC1=NNC(=O)C1Br (configuration not stated) | / | / | -4 | / | / | / | /
CCCCCCCCN1C(=O)[C@@H](CC(=O)NCc2ccc(C)o2)C[C@@]2(C(=O)OC)C1=C[C@H](C(C)C)O[C@@H]2C1CC1 | / | / | 30* | / | / | / | 27
Cc1ccc2c(c1)c(=O)c1c3n2CCN(C(=O)CCl)C3CC1 (configuration not stated) | -1 | 15 | 51* | / | -1 | 3 | 19
C(=Cc1ccccc1)CN1CCN(C(c2ccccc2)c2ccccc2)CC1 | -3 | / | / | 5 | / | -3 | /
COc1cc(C=CC(=O)N2CCCN(C(=O)C=Cc3cc(OC)c(OC)c(OC)c3)CC2)cc(OC)c1OC | 2 | / | / | 2 | / | 4 | /
CCCNC(=O)N1C2CCC1C(C(=O)OC)=C(c1ccc(F)cc1OCc1ccccc1)C2 (configuration not stated) | 6 | / | / | 3 | / | 3 | /
COc1ccc(C=NNc2ccc(S(=O)(=O)Nc3ccccc3C(=O)O)cc2[N+](=O)[O-])c(OC)c1 | 78 | / | / | 16 | / | 20 | /
O=C1OCCN1/N=C/c1ccc([N+](=O)[O-])o1 | / | 2 | 35* | / | -18 | / | 0
Cc1ccccc1SCC(=O)NNC(=O)c1ccccc1O | -2 | 21 | 39* | 5 | 15 | 5 | -12
CC(=O)Nc1c(I)c(C(=O)NC2C(O)OC(CO)C(O)C2O)c(I)c(N(C)C(C)=O)c1I (configuration not stated) | 5 | / | / | 11 | / | 9 | /
CN1C(=O)C2C(C3CC3)N3C(=O)CN(Cc4ccc(-c5ccccc5)cc4)C(=O)[C@@]3(C)C2C1=O (some centres not stated) | -11 | / | / | 6 | / | 4 | /
SMILES | ugtP null kill | RecA splice inh | CCHF vOTU inh-1 | Mtb hypoxia rep | BJeLR viability | RN4220 kill | CCHF vOTU inh-2
CNC1CCc2cc(OC)c(OC)c(OC)c2-c2ccc(SC)c(=O)cc21 (configuration not stated) | / | / | 11 | / | / | / | /
Cc1nc2c(OCc3ccc(C(F)(F)F)cc3)cccn2c1N(C)C(=O)CCC1CCCC1 | / | / | 33* | / | / | / | 4
CC(C)C1C=C(C(=O)O)OC(OCc2ccc(CO)cc2)C1 (configuration not stated) | -1 | / | / | 9 | / | 8 | /
COc1ccc(-c2oc(=O)c3cc(OC)c(OC)cc3c2C=Cc2cccc([N+](=O)[O-])c2)cc1 | -10 | / | / | -8 | / | 10 | /
CCCCN(C=O)c1c(CC)nc2c(OCC(=O)C(C)(C)C)cccn12 | / | / | 32* | / | / | / | -19
O=C(NCc1ccc(F)cc1)Nc1nnc([C@@H]2C[C@H](O)[C@@H](CO)O2)s1 | / | / | 34* | / | / | / | -14
COC(=O)[C@]12C[C@H](CC(=O)NCc3cccc(C(F)(F)F)c3)C(=O)N(Cc3ccccc3)C1=C[C@H](C(C)C)O[C@@H]2C1CC1 | / | / | 41* | / | / | / | -4
COc1ccc2c(c1)C1=NN(C(C)=CC(C)=O)C(c3cccc(F)c3)C1CC2 (configuration not stated) | -8 | / | / | -9 | / | -1 | /
O=C(C1=CC(c2ccc(C(F)(F)F)cc2)CC(OCCCCO)O1)N1CCCCCCC1 (configuration not stated) | -16 | / | / | 0 | / | 1 | /
O=C(O)C1=CC(c2ccc(F)cc2)CC(OCc2ccc(CO)cc2)O1 (configuration not stated) | 1 | / | / | -2 | / | 2 | /
CC(C)(C)OC(=O)CC1CC=CCC(CC(=O)NCCO)C(=O)NC(C(C)(C)C)COC1=O (configuration not stated) | -5 | / | / | 9 | / | 2 | /
COc1cc2c(cc1OC)CN(C(=O)c1ccc([N+](=O)[O-])o1)CC2 | 17 | -2 | 16 | / | -5 | 18 | /
Cc1nnc(N/N=C/c2ccccc2F)n1N | / | -4 | 75* | / | 10 | / | -14
Cc1ccc2oc(-c3ccccc3C(=O)O)cc(=O)c2c1 | 2 | -5 | 7 | / | -19 | 0 | /
O=c1sc(/C=N/Nc2ccccc2)c(Cl)n1Cc1ccccc1 | / | 6 | 1 | / | 7 | / | /
CC#CC(CC)c1ccc2ccn(C)c2c1 (configuration not stated) | 10 | / | / | 3 | / | 10 | /
CC1Cc2ccccc2N1C(=O)COC(=O)c1ccc([N+](=O)[O-])o1 (configuration not stated) | 8 | / | 39* | 16 | / | 7 | 10
Cc1nnc(N/N=C/c2ccc(O)c([N+](=O)[O-])c2)[nH]c1=O | / | -1 | 32* | / | -11 | / | 6
CCCCCCn1c(N2CCC(C(N)=O)CC2)nc2c1c(=O)[nH]c(=O)n2C | 5 | 3 | 0 | / | 6 | 1 | /
